# The OligoGym collection
# Molecular target: ZNF599
# Assay: pooled miR-30 sensor sort-seq; sequence = guide strand
# Settings: shRNA
# Note: reference of the scale not given here.
row,Sequence,sensor-assay potency score (higher = more potent)
1,AATCTCTTGAGGATCTCTGTGC,-0.218
2,TATGGGTCCTCTTATGTCGGAT,-0.578
3,TTCTCTACAAACATAGGGCTTC,0.194
4,TTCCACATTCTCTACAAACATA,-1.71
5,TTGTGGAGTGACTCGTTCCTGT,-0.347
6,TTGAGAGTCACACTCATGGAGA,-0.714
7,TTATTTTAAAATATGCTTGAGA,-0.0715
8,TTGCACATTCTTTGCACTCCAA,-0.563
9,TAAATGCATGTTAACCACCAGG,-1.03
10,TGAATCTTTAATATAATTCTTT,-0.316
11,TTAGCTTTTCCTCATCTCTAGC,-0.541

# Molecular target: ZNF609
# Assay: as above
# Settings: shRNA
row,Sequence,sensor-assay potency score (higher = more potent)
1,TGATTTGACACTGTCTACCTTG,0.639
2,TTGCAGTCACTACTTGTGCTTT,-0.589
3,TTGGAGAATAGTAACTCTCAAA,-1.39
4,TGAAACTGTAGATCTTGTCGGC,0.618
5,TTTCTGTCCAGAACAGTGGGTT,0.109
6,TTTGTGAGACAGATGCACCGTT,0.735
7,TATTGGATCCATCTCTGCCTGT,-0.575
8,TTGACATCCTCAGAAGTGCTGC,0.188
9,TTGACTTTCTTTAGCAGGCGAC,-0.497
10,TCTTTTTCCATACACTTCCTTT,-0.591
11,TATCGTGGGAGACTTGCTCTTG,-0.437
12,TAAACATATGTCCACATCCGGG,-1.36

# Molecular target: ZNF630
# Assay: as above
# Settings: shRNA
row,Sequence,sensor-assay potency score (higher = more potent)
1,TTTCACATTGACTATCTCCATA,-0.895
2,TAATTAGATGTGACTTCTGGGA,-0.376
3,TTCTTTCTTGCATAGCTCCTGT,0.0285
4,TAAGTCTGAATTAGACTTCAAG,-0.977
5,ACACATACTACAAACATTGGGT,-0.0412
6,TTGGACACTCAAAACACTCATA,-0.509
7,TTATAATTTAGTAAGTCTGAAT,-1.16
8,TTCCATACTTAGTACATTCATA,-0.904
9,ATACTTAGTACATTCATAGGGT,0.067
10,TTGCTTATGACTGAGAACTTTT,-0.853
11,TATAATTAGATGTGACTTCTGG,0.548
12,TAGAATGAGATGTGACTTCAGG,-0.186

# Molecular target: ZNF653
# Assay: as above
# Settings: shRNA
row,Sequence,sensor-assay potency score (higher = more potent)
1,TTTGTCACTGTCAGGGTCTGAG,-0.472
2,TTCCTCTTGAAGGACTTGCCGC,-0.882
3,TTGACGTGGTTCTGGAAGCTGC,-0.877
